# Screening data (PubChem)
# The entries come from a sample that favours hits as a whole.
# Dicer processing: inhibitors of human Dicer processing of pre-microRNA; cat-ELCCA pre-miR-21 Dicer processing, chemiluminescence; stronger effect = higher value; AID 1347074; Q9UPY3; z-score at 25 µM; 6% of 47,000 active; in the data active means z-score above about 3, passing the limit was not always enough;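 further: plate controls were vehicle for no effect and no enzyme for full effect; higher signal means more uncleaved substrate so more Dicer inhibition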
# * = called active by the depositor.
SMILES,Dicer processing
O=C(O)CCCCCCCC(=O)O,0.04
CCOC(=O)c1c(NC(=O)Oc2ccccc2)sc2c1CCC2,-0.88
Cn1cc(Br)c(/C=N/Nc2ccccn2)n1,2
Fc1ccc(-c2cn3nc(C(F)(F)F)sc3n2)cc1,0.32
COc1cc(/C=N/N)cc(OC)c1OC,-0.83
CCCC(CCC(=O)Nc1nncs1)C(=O)O (stereo not given),0.64
COc1ccc(C(=O)c2c(C)oc3ccc(O)c(CN(C)C)c23)cc1,-1.6
Cn1c(Sc2cnc(=S)[nH]c2-c2ccc(Cl)cc2)nnc1C(F)(F)F,-3.5
CC(C)=N/N=C1/N=C(c2ccc(Cl)cc2)CS1,5.2*
Cc1nnc(N2C(=O)C(O)=C(C(=O)c3ccco3)C2c2ccc(Cl)cc2)s1 (stereo not given),4.2*
CCCCCc1c(O)nc(SCCN(C)C)[nH]c1=O,1.2
CCOC(=O)c1cnc(C(F)(F)F)nc1Sc1n[nH]c(-c2cc(Cl)cc(Cl)c2)n1,-0.46
CCOc1ccc(/C(O)=C2\C(=O)C(=O)N(c3nnc(C)s3)C2c2ccccc2F)cc1 (stereo not given),0.96
COc1ccccc1C1CC(=O)C2=C(C1)NC(C)=C(C(=O)OC(C)C)C2c1cccs1 (stereo not given),1
CCOc1ccccc1CNc1nc2ccccc2n1CCN(CC)CC,5.3*
c1ccc2c(CC3=NCCN3)cccc2c1,2.7
Cc1cc(N2CCCCC2)n2c(nc3ccccc32)c1C#N,-0.79
CCOC(=O)C1(CC(=O)c2ccc(F)cc2)C(=O)Oc2ccccc2C1c1ccccc1 (stereo not given),2.9
COc1ccc(C(=O)Oc2ccc3c(=O)c(Oc4ccccc4Br)coc3c2)cc1,1.4
N#CCC(=O)NNC(=S)NC1CC2C=CC1C2 (stereo not given),-3.7
O=C(CSc1nnc(-c2ccccc2)o1)OCc1ccccc1,3.4*
Cc1c(Cl)cccc1NC(=S)N1C(C)CCCC1C (stereo not given),-0.76
Nc1ccc(O)c2c1C(=O)c1c(N)ccc(O)c1C2=O,3.2*
Cc1ccc(N2C(=O)C3ON(c4ccccc4)C(c4ccncc4)C3C2=O)cc1Cl (stereo not given),0
Cc1ccc(C(=O)CSc2nc(C)cc(=O)[nH]2)cc1,4.6*
SMILES,Dicer processing
CC(=O)c1c(C)[nH]c(-c2ccc(Cl)cc2Cl)nc1=S,-0.23
COc1ccc(Cl)cc1NC(=O)c1cnn2c1NC(c1ccco1)CC2C(F)(F)F (stereo not given),3*
CNC[C@H](O)c1cccc(O)c1,-0.43
Nc1nonc1-c1nc2ccccc2n1Cc1ccc(Cl)cc1,1.1
CC(C)(C)Nc1nc(C(=O)O)nc(N2CCOCC2)n1,1.4
N[C@@H](Cc1ccccc1)c1nnc(SCc2cccc(Cl)c2)o1,0.47
CSc1ccc(C(Nc2ccccn2)c2ccc3ccc(C)nc3c2O)cc1 (stereo not given),-0.44
CN(C)CCCN1C(=O)C(=O)/C(=C(\O)c2ccc(F)cc2)C12C(=O)N(C)c1ccccc12 (stereo not given),2.5
CCOc1cc(C2/C(=C(/O)c3ccc(C)cc3)C(=O)C(=O)N2CC(C)C)ccc1O (stereo not given),-1.1
Cn1c(=O)oc2cc(S(=O)(=O)Nc3ccc(O)cc3)ccc21,0.87
CCOC(=O)c1sc(N2C(=O)C(=O)/C(=C(/O)c3ccccc3)C2c2ccc(O)cc2)nc1C (stereo not given),2.3
COc1ccccc1C1N=C(N)Nc2nc3ccccc3n21 (stereo not given),34*
CN(C)C=Nc1cc(Cl)c(-n2cccc2)cc1Cl,-2.5
Cc1c(NS(=O)(=O)c2ccccc2)cc(Cl)c(O)c1C,2.1
Cc1ccc(-c2nc(-c3cc4cc(C)ccc4[nH]c3=O)no2)cc1,1.5
O=S(=O)(Nc1n[nH]c2ccccc12)c1ccc(Cl)c(Cl)c1,0.95
CC(=O)Nc1cccc(-n2nnc(SCC(=O)c3ccc4c(c3)OCCCO4)n2)c1,3.1*
COc1ccc(OC)c(C(=O)CC2(O)C(=O)N(C(C)C)c3ccccc32)c1 (stereo not given),0.57
CCOC(=O)Cc1n[nH]c(=O)[nH]c1=O,-0.76
COCCc1nnc2n1N=C(c1ccc(Br)cc1)CS2,-0.4
Oc1ccccc1C=NCC1CCC(CN=Cc2ccccc2O)CC1 (stereo not given),-0.73
O=S(=O)(Nc1cccc(C(F)(F)F)c1)c1c(F)c(Br)cc(F)c1Br,0.03
O=C(O)CSc1nc2ccccc2s1,-1.8
COc1ccc(C(=O)c2sc3nc(-c4ccc(OC)cc4)ccc3c2N)cc1,0.01
CC(C)NC(=O)NNC(=O)c1ccc[nH]1,-1.1
SMILES,Dicer processing
COC(=O)C1=C(C)NC2=C(C(=O)CC(C)(C)C2)C1c1cc2c(cc1Cl)OCO2 (stereo not given),1.5
O=C(NCc1ccco1)c1nn2c(c1Cl)NC(c1ccc(F)cc1)CC2C(F)(F)F (stereo not given),4.9*
Cc1ccc(N2N=C(N)CC2=O)cc1,2.4
Cc1cnc(NC(=O)c2ccccc2)c(Br)c1,-2.4
CC(C)(CC(=O)O)C(CCC(=O)O)C(=O)O (stereo not given),0.67
CCCSC1=C(C#N)C(c2ccc(Cl)cc2)CC(=O)N1 (stereo not given),1.1
COc1ccc(C2CC(=O)C3=C(C2)Nc2ccccc2NC3c2ccc(Cl)cc2)cc1OC (stereo not given),2.4
COc1ccc(O)c(C2=NN3C(C2)c2ccccc2OC3c2cccs2)c1 (stereo not given),11*
COc1cc(-c2cc3c(c(N)c2C#N)c(=O)oc2ccccc23)cc(OC)c1OC,3.7*
COC(=O)C(CCSC)NC(=O)c1cc2c(n(-c3ccccc3)c1=O)CCCC2=O (stereo not given),2.1
Cc1ccc(N2CC(=O)N(/N=C/c3cn(-c4ccccc4)nc3-c3ccc(Cl)cc3)CC2=O)cc1,-0.93
O=C1OC(/C=C/c2ccccc2)=NC/1=C/c1ccc(Cl)cc1,2.1
COc1cc(C2C3=C(CCCC3=O)NC3=C2C(=O)CCC3)ccc1O,0.63
CC1(C)Cc2c(c(N3CCOCC3)nc3sc(C(=O)Nc4ccccc4)c(N)c23)CO1,2.3
Cc1csc2c(=O)n(CCO)c(=O)[nH]c12,4.6*
Cc1ccc(-c2cc(=O)n(-c3nc4ccccc4[nH]3)[nH]2)cc1,-0.75
COc1ccc(/C=N/Nc2nc(-c3ccccc3)cs2)cc1,2.3
CCOC(=O)c1sc2sc(C(=O)c3cccc([N+](=O)[O-])c3)c(C)c2c1C,-0.84
COc1ccc(OC)c(Nc2nc(-c3ccncc3)cs2)c1,1.7
CN(C)C(=O)c1ccc(-c2cc(C(F)(F)F)nn2C)s1,-0.27
CCOc1cccc(=O)c2c(C)[nH]c(C)c12,1.8
COc1cc(C)nc(SCC(N)=O)n1,-0.74
COC(=O)C1CCN(C(=O)C2c3ccccc3Oc3ccccc32)CC1,5*
O=S(=O)(Nc1cccnc1Oc1ccc(Cl)cc1)c1ccc(Cl)cc1,-0.24
COc1cccc(-c2nnc(SCc3ccc(Br)cc3)o2)c1,0.26
SMILES,Dicer processing
Nc1nc(-c2cccs2)cs1,-0.87
COc1ccc(OCC(O)Cn2c(NC3CCCCC3)nc3c2c(=O)n(C)c(=O)n3C)cc1 (stereo not given),3.3*
Oc1cc2c(cc1C(c1ccc(C(F)(F)F)cc1)N1CCCCC1)OCO2 (stereo not given),3.8*
C=CCN1C(=O)C2(/C(=C(/O)c3ccc(OCC)cc3)C(=O)C(=O)N2CC2CCCO2)c2ccccc21 (stereo not given),-0.24
COc1ccc(N2C(=O)CC(N3CCCCC3)C2=O)cc1 (stereo not given),0.16
Cc1[nH]nc(-c2ccc(O)cc2O)c1Oc1ccccc1,-1.1
CCOC(=O)c1c(N/N=C/c2ccc(O)cc2)n[nH]c1C,0.23
